According to PubChem BioAssay (EPA / NIEHS):
“And” between values parts separate entries of the source, which are not always exact repeats. Equal entries are not always repeated. Inconclusive results are not listed. The source made the active and inactive calls. The calls were made as follows, unless noted: active = hit-call score of the fitted dose curve at least 0.9, where 1 is the maximum; inactive = score below 0.9.

Tests used:
[1] = read-out: Monocyte Chemoattractant Protein-1 (MCP1), CCL2 (gene 6347); assay: BSK_SAg_MCP1: BioMAP Diversity Plus: SAg Assay for Monocyte Chemoattractant Protein-1 (MCP1) Biomarker Activity (AID 2283090); conditions: primary human HUVEC with PBMC; actives raise or lower the signal
Outline: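 Values derive from bidirectional fitting of ELISA-measured MCP1 against DMSO controls. Readings were taken 24 h after dosing human vascular endothelial cells co-cultured with peripheral blood mononuclear cells under superantigen stimulation.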

[2] = read-out: E-selectin (Homo sapiens) (UniProt P16581); assay: BSK_SAg_Eselectin: BioMAP Diversity Plus: SAg Assay for Eselectin Biomarker Activity (AID 2283091); conditions: primary human HUVEC with PBMC; actives raise or lower the signal
Outline: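 Cell-surface E-selectin is read by ELISA at 24 h in the SAg co-culture of HUVEC and PBMC. Curves are fitted in both directions relative to DMSO. Parallel SRB total-protein staining tracks overt toxicity.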

[3] = read-out: Monokine induced gamma interferon (MIG), CXCL9 (gene 4283); assay: BSK_SAg_MIG: BioMAP Diversity Plus: SAg Assay for Monokine induced gamma interferon (MIG) Biomarker Activity (AID 2283092); conditions: primary human HUVEC with PBMC; actives raise or lower the signal
Outline: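 Endothelial cells and PBMC were co-cultured, exposed to test chemicals, and sampled 24 h later. MIG was measured by ELISA, and responses were fitted in both directions relative to DMSO.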

[4] = BSK_SAg_PBMCCytotoxicity: PBMC Cytotoxicity Assessment in the BioMAP Diversity Plus: SAg Assay (AID 2283093); conditions: primary human HUVEC with PBMC;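 also: PBMC viability measured as Alamar Blue reduction fluorescence at 546/580 nm; fitted both ways against DMSO so a hit may be loss or gain of signal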
Outline: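 Alamar Blue reduction (6 h, 546/580 nm) reports PBMC cytotoxicity after 90 h superantigen activation (SEB, TSST-1; 20 ng/mL final each) with 1 h compound pre-treatment. Gain or loss of signal fitted versus DMSO.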

[5] = read-out: Interleukin-8 (IL8), CXCL8 (gene 3576); assay: BSK_SAg_IL8: BioMAP Diversity Plus: SAg Assay for Interleukin-8 (IL8) Biomarker Activity (AID 2283094); conditions: primary human HUVEC with PBMC; actives raise or lower the signal
Outline: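 Primary human endothelial cells with PBMC, exposed 24 h; IL-8 determined by ELISA, analysed bidirectionally relative to DMSO.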

[6] = BSK_SAg_Proliferation: Cell Proliferation Assessment in the BioMAP Diversity Plus: SAg Assay (AID 2283095); conditions: primary human HUVEC with PBMC;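 also: relative cell number as total protein by SRB absorbance in sub-confluent culture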
Outline: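 A human primary co-culture of umbilical vein endothelium and blood mononuclear cells receives compound; relative cell number is quantified at 96 h by SRB staining and 560 nm absorbance, with DMSO-referenced bidirectional curve fitting.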

[7] = BSK_SAg_SRB: Viability Assessment in the BioMAP Diversity Plus: SAg Assay (AID 2283096); conditions: primary human HUVEC with PBMC;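 also: cells read one day after compound addition; hits may be either gain or loss of signal compared with DMSO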
Outline: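 This overt-cytotoxicity endpoint quantifies protein in human endothelial/PBMC co-cultures at 24 h using SRB absorbance (560 nm) after trichloroacetic acid fixation. Values reflect signal change from the DMSO negative control, fitted bidirectionally.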

[8] = target: human CYP2D6, CYP2D6 (gene 1565) (UniProt P10635); assay: NVS_ADME_hCYP2D6: NovaScreen (NVS) CYP450-related Enzyme Activity (ADME) Assay for human CYP2D6 (AID 2283107; active = hit-call score of the fitted dose curve at least 0.9, where 1 is the maximum)
Outline: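 Fluorescence readout of recombinant CYP2D6 (insect-cell derived) activity after 1 h incubation with test chemical. Acetonitrile served as baseline, loss-of-signal direction. Single-concentration duplicate screening at 10 uM preceded concentration-response retesting.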

[9] = target: human CYP1A1, CYP1A1 (gene 1543) (UniProt P04798); assay: NVS_ADME_hCYP1A1: NovaScreen (NVS) CYP450-related Enzyme Activity (ADME) Assay for human CYP1A1 (AID 2283100; active = hit-call score of the fitted dose curve at least 0.9, where 1 is the maximum)
Outline: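 Chemicals were first tested in duplicate at 10 uM, and those passing a 30% inhibition threshold were rerun as concentration series topping at 20 uM. Fluorescence read-out of recombinant enzyme turnover after 1 h, relative to acetonitrile.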

[10] = target: human CYP19A1, CYP19A1 (gene 1588) (UniProt P11511); assay: NVS_ADME_hCYP19A1: NovaScreen (NVS) CYP450-related Enzyme Activity (ADME) Assay for human CYP19A1 (AID 2283098; active = hit-call score of the fitted dose curve at least 0.9, where 1 is the maximum;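 as to AC50: potency for inhibitors seen as loss of fluorescent enzyme signal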)
Outline: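 Compounds were first screened at 10 uM in duplicate against purified enzyme, with a fluorogenic substrate and fluorescence intensity detection after 0.5 h. Inhibition appears as reduced signal against acetonitrile control.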

Measured: AC50

E-selectin (Homo sapiens), sequence (P16581 whole entry, looked up): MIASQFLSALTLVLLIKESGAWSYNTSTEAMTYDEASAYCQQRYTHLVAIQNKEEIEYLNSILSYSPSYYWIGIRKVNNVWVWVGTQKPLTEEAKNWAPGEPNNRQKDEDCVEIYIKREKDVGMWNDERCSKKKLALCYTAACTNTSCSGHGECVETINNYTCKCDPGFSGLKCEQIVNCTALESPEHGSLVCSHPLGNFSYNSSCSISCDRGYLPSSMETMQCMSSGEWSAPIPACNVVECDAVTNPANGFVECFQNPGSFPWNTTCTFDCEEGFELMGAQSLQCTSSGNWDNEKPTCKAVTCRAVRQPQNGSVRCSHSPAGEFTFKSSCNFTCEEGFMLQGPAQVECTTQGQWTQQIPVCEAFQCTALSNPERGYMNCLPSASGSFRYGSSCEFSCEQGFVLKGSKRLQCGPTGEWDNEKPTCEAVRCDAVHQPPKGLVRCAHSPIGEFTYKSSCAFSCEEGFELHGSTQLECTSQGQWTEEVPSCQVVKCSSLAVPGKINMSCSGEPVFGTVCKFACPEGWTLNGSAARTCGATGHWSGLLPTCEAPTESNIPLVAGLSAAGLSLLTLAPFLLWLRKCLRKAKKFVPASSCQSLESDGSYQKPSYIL
human CYP19A1, CYP19A1 (gene 1588), sequence (P11511 whole entry, looked up): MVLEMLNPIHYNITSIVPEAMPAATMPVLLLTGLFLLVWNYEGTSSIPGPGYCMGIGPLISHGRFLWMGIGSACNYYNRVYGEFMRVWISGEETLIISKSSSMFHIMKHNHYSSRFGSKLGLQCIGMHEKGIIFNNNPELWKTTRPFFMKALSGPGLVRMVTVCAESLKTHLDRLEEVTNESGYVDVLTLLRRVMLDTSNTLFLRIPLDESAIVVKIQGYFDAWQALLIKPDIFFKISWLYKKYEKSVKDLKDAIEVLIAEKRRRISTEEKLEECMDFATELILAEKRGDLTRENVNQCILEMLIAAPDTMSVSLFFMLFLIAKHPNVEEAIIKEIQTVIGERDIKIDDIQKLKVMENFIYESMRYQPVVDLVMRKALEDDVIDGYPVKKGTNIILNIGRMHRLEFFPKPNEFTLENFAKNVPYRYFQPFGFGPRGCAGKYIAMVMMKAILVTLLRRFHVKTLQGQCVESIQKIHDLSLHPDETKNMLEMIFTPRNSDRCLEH
human CYP2D6, CYP2D6 (gene 1565), sequence (P10635 whole entry, looked up): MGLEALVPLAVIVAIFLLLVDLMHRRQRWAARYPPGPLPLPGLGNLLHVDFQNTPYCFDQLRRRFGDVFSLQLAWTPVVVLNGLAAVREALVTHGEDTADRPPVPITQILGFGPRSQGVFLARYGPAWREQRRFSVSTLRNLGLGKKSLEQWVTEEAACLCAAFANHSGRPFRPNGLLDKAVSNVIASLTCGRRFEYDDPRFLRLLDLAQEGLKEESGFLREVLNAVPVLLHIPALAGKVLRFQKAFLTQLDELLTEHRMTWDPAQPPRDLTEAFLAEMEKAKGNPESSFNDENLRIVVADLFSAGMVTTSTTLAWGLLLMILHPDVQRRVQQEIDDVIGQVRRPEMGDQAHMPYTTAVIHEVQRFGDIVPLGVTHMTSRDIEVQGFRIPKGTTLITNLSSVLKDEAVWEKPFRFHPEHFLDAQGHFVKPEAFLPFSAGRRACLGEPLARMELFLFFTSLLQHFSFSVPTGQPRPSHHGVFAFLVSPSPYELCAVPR
human CYP1A1, CYP1A1 (gene 1543), sequence (P04798 whole entry, looked up): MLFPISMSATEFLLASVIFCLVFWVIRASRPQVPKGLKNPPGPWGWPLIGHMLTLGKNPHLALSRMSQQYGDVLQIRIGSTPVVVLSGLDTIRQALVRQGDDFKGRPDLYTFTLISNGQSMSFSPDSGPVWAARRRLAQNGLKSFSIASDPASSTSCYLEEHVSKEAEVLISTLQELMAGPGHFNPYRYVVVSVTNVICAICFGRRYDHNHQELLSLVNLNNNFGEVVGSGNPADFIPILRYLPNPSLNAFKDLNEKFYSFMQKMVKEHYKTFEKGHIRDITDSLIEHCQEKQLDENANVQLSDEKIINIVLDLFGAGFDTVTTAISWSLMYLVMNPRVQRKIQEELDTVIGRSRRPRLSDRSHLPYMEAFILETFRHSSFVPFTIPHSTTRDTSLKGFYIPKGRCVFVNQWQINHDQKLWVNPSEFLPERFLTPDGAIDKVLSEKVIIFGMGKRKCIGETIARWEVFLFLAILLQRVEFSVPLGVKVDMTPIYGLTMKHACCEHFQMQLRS

Nc1cc([N+](=O)[O-])cc(Cl)c1O
not listed: [8] | [9] | [10]
inactive: all other assays above

O=C(O)C(F)(F)C(F)(F)C(F)(F)C(F)(F)C(F)(F)C(F)(F)C(F)F
not listed: [8] | [9] | [10]
inactive: all other assays above

O=C(c1ccccc1)c1ccc(O)cc1O
active: [8] 5 µM
not listed: [9] | [10]
inactive: all other assays above

NC(=O)C(F)(F)C(F)(F)C(F)(F)C(F)(F)C(N)=O
not listed: [8] | [9] | [10]
inactive: all other assays above

CCCCCCCCn1sc(Cl)c(Cl)c1=O
inactive: [9]

CCc1cc(Cc2cc(CC)c(N)c(CC)c2)cc(CC)c1N
active: [10] 1.7 µM

CCN=C1C=CC(=C(c2ccc(N(CC)CC)cc2)c2ccc(N(CC)CC)cc2)c2ccccc21
active: [1] 762 nM and 1.25 µM | [2] 1.45 µM and 1.11 µM | [3] 1.82 µM and 1.55 µM | [5] 1.47 µM and 1.15 µM | [6] 419 nM and 401 nM | [7] 1.78 µM and 2.37 µM

O=C1c2c(O)ccc(Nc3ccc(CCO)cc3)c2C(=O)c2c([N+](=O)[O-])ccc(O)c21
inactive: [1] | [2] | [7]
active: [3] 33.7 µM | [5] 0.379 µM | [6] 20 µM | [8] 5 µM

CCOC(C=C(C)CCC=C(C)C)OCC
active: [6] 34.4 µM
inactive: [1] | [2] | [3] | [5] | [7]

OCCCC(F)(F)C(F)(F)C(F)(F)C(F)(F)C(F)(F)C(F)(F)C(F)(F)C(F)(F)F
active: [1] 23.2 µM and 51.9 µM | [2] 52 µM and 54 µM | [3] 53.4 µM and 53.2 µM | [5] 43.2 µM and 37 µM | [6] 10.2 µM and 14.6 µM | [7] 27 µM and 47.8 µM

OCCCCC(F)(F)C(F)(F)C(F)(F)C(F)(F)F
inactive: [1] | [2] | [3] | [5] | [6] | [7]

O=S(=O)(O)CCC(F)(F)C(F)(F)C(F)(F)C(F)(F)F
inactive: [1] | [2] | [3] | [5] | [6] | [7]

CCN(CC)c1ccc(N=Nc2ccccc2)cc1
active: [1] 30.2 µM | [2] 13.8 µM | [5] 29.4 µM | [6] 12.7 µM | [7] 29.5 µM
inactive: [3]

NCC(F)(F)C(F)(F)C(F)(F)C(F)(F)C(F)(F)C(F)(F)F
inactive: [1] | [2] | [3] | [5] | [6] | [7]

FC(F)(F)C(F)(F)C(F)(F)C(F)(F)C(F)(F)C(F)(F)C(F)(F)CCI
inactive: [1] | [2] | [3] | [5] | [6] | [7]

CC(C)Nc1ccc(NC(C)C)c2c1C(=O)c1ccccc1C2=O
active: [10] 3.18 µM

CC(C)(C)c1cc(CCC(=O)NCCCCCCNC(=O)CCc2cc(C(C)(C)C)c(O)c(C(C)(C)C)c2)cc(C(C)(C)C)c1O
inactive: [1] | [2] | [3] | [5] | [6] | [7]

Cc1cc(C)c(O)c(C(C)(C)C)c1
inactive: [3] | [5]
active: [1] 30.8 µM | [2] 28.8 µM | [6] 31.2 µM | [7] 35.1 µM

CCN(CCO)S(=O)(=O)C(F)(F)C(F)(F)C(F)(F)C(F)(F)C(F)(F)C(F)(F)C(F)(F)C(F)(F)F
inactive: [2] | [3] | [5]
active: [1] 18.8 µM and 18.3 µM | [6] 23.6 µM and 18.6 µM | [7] 30 µM and 27.9 µM

CC(C)CCCC(C)CCO (configuration not stated)
active: [2] 20 µM | [6] 20 µM
inactive: [1] | [3] | [5] | [7]

O=C(F)C1(F)C(F)(F)C(F)(F)C(F)(F)C(F)(F)C1(F)F
inactive: [1] | [2] | [3] | [5] | [6] | [7]

C=CC(=O)OCCC(F)(F)C(F)(F)C(F)(F)C(F)(F)F
inactive: [3] | [7]
active: [1] 19.4 µM and 14.4 µM | [2] 40.1 µM and 40 µM | [5] 33 µM and 30.1 µM | [6] 30 µM

CC(C)=CCCC(C)O (configuration not stated)
inactive: [8]

C[C@]12CC[C@H]3C(=CCc4cc(O)ccc43)[C@@H]1CCC2=O
not listed: [4] | [9] | [10]
inactive: all other assays above

Cc1ccc(O)c(-n2nc3ccccc3n2)c1
inactive: [1] | [2] | [3] | [5] | [6] | [7]

Cc1ccc(S(=O)(=O)C(I)I)cc1
active: [1] 3.7 µM | [2] 5.14 µM | [3] 6.86 µM | [5] 4.27 µM | [6] 0.866 µM | [7] 5.34 µM

CCN(CC)c1ccc(C=O)c(O)c1
inactive: [1] | [2] | [3] | [5] | [6] | [7]

CNS(=O)(=O)C(F)(F)C(F)(F)C(F)(F)C(F)(F)C(F)(F)C(F)(F)C(F)(F)C(F)(F)F
inactive: [1] | [2] | [3] | [5] | [6] | [7]

OC(O)C(F)(F)C(F)(F)F
inactive: [1] | [2] | [3] | [5] | [6] | [7]

FC(F)(F)C(F)(F)C(F)(F)C(F)(F)C(F)(F)C(F)(F)CC[Si](Cl)(Cl)Cl
inactive: [1] | [2] | [3] | [5] | [6] | [7]

NC(=O)C(F)(F)C(F)(F)C(F)(F)F
inactive: [1] | [2] | [3] | [5] | [6] | [7]

CN(C(=O)C(F)(F)C(F)(F)C(F)(F)F)[Si](C)(C)C
inactive: [1] | [2] | [3] | [5] | [6] | [7]

NC(O)(C(F)(F)F)C(F)(F)F
inactive: [1] | [2] | [3] | [5] | [6] | [7]

COC(F)(C(F)F)C(F)(F)F (configuration not stated)
inactive: [1] | [2] | [3] | [5] | [6] | [7]

OCC(F)(F)C(F)(F)C(F)(F)CO
inactive: [1] | [2] | [3] | [5] | [6] | [7]

CCOC(OCC)OCC
inactive: [10]

Cc1cc(O)c(C(C)(C)C)cc1C(C)(C)C
active: [1] 7.3 µM | [2] 5.34 µM | [3] 10.2 µM | [5] 5.33 µM | [6] 3.82 µM | [7] 6.3 µM

O=C(Cl)C(F)(F)C(F)(F)C(F)(F)C(F)(F)C(F)(F)C(F)(F)C(F)(F)F
inactive: [1] | [2] | [3] | [5] | [6] | [7]

CO[Si](C)(CCC(F)(F)C(F)(F)C(F)(F)C(F)(F)C(F)(F)C(F)(F)F)OC
inactive: [1] | [2] | [3] | [5] | [6] | [7]

Cc1cnccn1
inactive: [1] | [2] | [3] | [5] | [6] | [7]
